Rows were chosen to be rich in hits. Some 6.6% of all compounds tested hit in one or more screens of this group.
MK inhibit – inhibitors of Streptococcus pneumoniae mevalonate kinase; 65,000 tested, 0.48% active; inhibition, % at 10 µM; purified MK, PK/LDH-coupled NADH absorbance 340 nm;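 active = ranked among the strongest by inhibition in the single 10 µM screen, a fixed top-ranked set picked for dose follow-up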
Fluor 339 460 – intrinsic fluorescence of library compounds, ex339/em460 – biochemical, MLSMR library, data from DPM-DC assay, artefact control, profiling panel | AID 709 | compound autofluorescence, ex339/em460 nm, NADH buffer; active compounds read high; 1 = no-compound wells, NADH background | 65,000 tested, 5.5% active | fluorescence fold increase at 10 µM;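 active = at 10 µM, mean starting fluorescence two-fold or more over control wells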;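 note: signal is the first read of a kinetic run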
NADH coupling – inhibition of NAD/NADH coupling enzymes, library profiling. coupled PK/LDH NADH assays, four targets. IC50, µM (highest dose often 10 µM), without a hit: at the highest dose inhibition. 65,000 tested, 0.02% active. AID 774;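 active = single-dose screening hits from any of four coupled enzyme assays that gave an IC50 when retested across doses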;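 note: the DPM-DC format reads NADH fluorescence rather than 340 nm absorbance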
Spn PMK inh – inhibitors of Streptococcus pneumoniae phosphomevalonate kinase; 65,000 tested, 0.49% active; purified PMK, PK/LDH-coupled NADH absorbance 340 nm; inhibition, % at 10 µM;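 active = top-ranked compounds by inhibition in the single 10 µM screen, taking a fixed number of the strongest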;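 note: 0% = full reaction with DMSO carrier and 100% = background rate without enzyme reaction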
Spn DPM-DC inh – inhibitors of Streptococcus pneumoniae diphosphomevalonate decarboxylase | calls only at 10 µM | 65,000 tested, 0.49% active | purified DPM-DC, PK/LDH coupled NADH fluorescence | AID 556;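 active = the 320 compounds with the highest percent inhibition in the single-dose primary screen, excluding strongly autofluorescent ones, cut at about 32% in these data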;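 note: kinetic rate of NADH fluorescence loss reporting ADP formed by the decarboxylase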
An asterisk follows results filed as active; i = inactive; nt = not tested or not shown.

SMILES	MK inhibit	Fluor 339 460	NADH coupling	Spn PMK inh	Spn DPM-DC inh
CCOc1cc(-c2nc3ccccn3c2NCC2CCCO2)ccc1O (stereo unspecified)	14	3*	4%	15	nt
O=C(c1ccco1)c1cn[nH]c1-c1ccc(Cl)cc1O	7	1.1	6%	10	i
COc1ccc2[nH]cc(C(=O)CN3CCCC(C)C3)c2c1 (stereo unspecified)	4	1.1	10%	25*	i
COc1ccc(-c2ccc(-c3noc(-c4ccccc4OC)n3)c(OC)n2)cc1	7	3*	1%	4	nt
C=CCSc1nc2ccccc2n1Cc1nnc(-c2cccs2)o1	3	1.5	6%	11	i
CCC1CC2(C)NC(=O)c3c(sc4c3CC(C)(C)OC4)N2C1=O (stereo unspecified)	5	2.3*	4%	3	nt
CCn1c(SCC(=O)Nc2cc3oc4ccccc4c3cc2OC)nnc1-c1cccs1	5	1.1	3%	3	i
CCOc1ccc(S(=O)(=O)Nc2ccccc2C(=O)Nc2ccccc2N2CCOCC2)cc1	1	1	2%	10	i
CN(C)CCNc1nc(-c2ccco2)c2c(c1C#N)CC(C)(C)OC2	5	2.2*	5%	4	nt
COC(=O)c1[nH]c2cccc(OC)c2c1NC(=O)CCN1CCC(C)CC1	0	2	8%	15	i
Nc1ccccc1-c1nc2ccccc2[nH]1	7	3.8*	7%	7	nt
Cc1oc2c(O)c(O)ccc2c(=O)c1-c1ccccc1	5	0.98	13%	29*	i
c1ccc(-n2nc3c(ccc4cnnc43)[nH]2)cc1	13	4*	9%	5	nt
Fc1cccc(-c2cc3nc4c(c(N5CCN(c6cnccn6)CC5)n3n2)CCCC4)c1	10	2.4*	5%	12	nt
Cc1ccc(Cn2ccc(NC(=O)c3c(-c4ccccc4Cl)noc3C)n2)cc1	2	1.1	1%	0	i
O=S1(=O)c2cccc3cccc(c23)N1Cc1ccc(-c2nnco2)cc1	0	2.8*	12%	19	i
CCCCCn1c(CCCNC(=O)CC)nc2ccccc21	0	1.1	2%	7	i
CCCc1cc(=O)oc2cc(Oc3ncccn3)ccc12	7	3.4*	16%	18	i
CN(C)c1nc(-c2ccccc2)c2cnn(Cc3ccccc3)c2n1	10	2.1*	9%	8	nt
CCC(C(=O)Nc1nnc(-c2ccco2)s1)c1ccccc1 (stereo unspecified)	3	1.4	4%	10	i
CC1(C)CC2(CC(C)(C)NC(=O)N2)NC(=O)N1	1	1.1	2%	4	i
CCOC(=O)c1sc(NC(=O)c2noc3c2CCCC3)c(C(=O)OCC)c1C	12	2.1*	3%	5	nt
CCOC(=O)CNc1c(-c2ccc(Cl)cc2)nc2cnccn12	0	4.9*	10%	20	nt
O=C1Nc2ccc(S(=O)(=O)NCc3ccccn3)c3cccc1c23	1	3.8*	4%	7	nt
COc1ccc(-c2nc(N)nc(C)c2Oc2ccccc2Br)c(O)c1	0	1.1	4%	0	i
SMILES	MK inhibit	Fluor 339 460	NADH coupling	Spn PMK inh	Spn DPM-DC inh
CC(C)CNC(=O)c1c(N)n(/N=C/c2ccccn2)c2nc3ccccc3nc12	7	1.1	4%	2	i
Cc1ccc(N2CCN(c3cc(C)nc4c5c(C)cc(C)nc5nn34)CC2)cc1	6	1.1	10%	8	i
CCOC(=O)C(C)c1nc2ccccc2[nH]c1=O (stereo unspecified)	3	1.6	7%	7	i
CCO/C(C)=N/n1c2nc3ccccc3nc2c2c(=O)n(Cc3ccccc3Cl)c(C)nc21	1	1.2	5%	13	i
O=C(Nc1ccc2c(c1)oc1ccccc12)c1ccc2c(c1)OCO2	11	1.9	13%	9	i
Oc1cnc2ccccc2c1CN1CCOCC1	0	1.9	4%	0	i
COc1ccc(-n2c(CNC(=O)c3cc(OC)c(OC)c(OC)c3)n[nH]c2=S)cc1	2	1.1	7%	19	i
CCC(C)N(C(=O)COC(=O)Cc1n[nH]c(=O)c2ccccc12)C1CCS(=O)(=O)C1 (stereo unspecified)	4	1.1	4%	8	i

Screens (PubChem)
